# PubChem BioAssay (EPA / NIEHS)
# Activity calls are given as the source filed them. Rule for the calls: active = hit-call score of the fitted dose curve at least 0.9, where 1 is the maximum; inactive = score below 0.9.
# Biological target: Hepatocyte nuclear factor 6 (Homo sapiens) (UniProt Q9UBC0)
# Assay: ATG_HNF6_CIS: Attagene CIS-FACTORIAL HepG2 Assay for human Hepatocyte Nuclear Factor 6 (HNF6) (AID 2282952)
# Conditions: HepG2 Attagene cis-factorial HNF6 reporter transcription; actives raise or lower the signal
# Method: ATG_CIS is a cell-based, multiplexed-readout assay that uses HepG2, a human liver cell line, with measurements taken at 24 hours after chemical dosing in a 24-well plate.ATG_HNF6_CIS is one of 52 assay component(s) measured or calculated from the ATG_CIS assay. It is designed to make measurements of mRNA induction, a form of inducible reporter, as detected with fluorescence intensity signals by Reverse transcription polymerase chain reaction (RT-PCR) and Capillary electrophoresis technology.Data from the assay component ATG_HNF6_CIS was analyzed into 1 assay endpoint. This assay endpoint, ATG_HNF6_CIS, was analyzed with bidirectional fitting relative to DMSO as the negative control and baseline of activity. Using a type of inducible reporter, measures of mRNA for gain or loss-of-signal activity can be used to understand the reporter gene at the transcription factor-level as they relate to the gene ONECUT1. Furthermore, this assay endpoint can be referred to as a primary readout, because this assay has produced multiple assay endpoints where this one serves a reporter gene function. To generalize the intended target to other relatable targets, this assay endpoint is annotated to the dna binding intended target family, where the subfamily is homeobox protein.
# Human liver HepG2 cells are transiently transfected with multiple reporter transcription units (MRTUs) in 6-well plates using FuGene 6 reagent (Roche; 3 ml FuGene/1 mg DNA). The MRTU constructs are regulated by a cis-regulating element (promoter). […] A major difference between the CIS and TRANS system is that in CIS activities of endogenous TFs are measured, whereas the TRANS assay evaluates changes in activities of exogenous, chimeric NR-Gal4 proteins. […] At the end of 24 hour incubation, total RNA was isolated using TriZol reagent (Invitrogen). The isolated RNA is then reverse-transcribed using oligo(dT) primer and Mo-MLV reverse transcriptase (Invitrogen) with DNAse I (Ambion) treatment for 30 min. The one-tenth of the produced cDNA was amplified by PCR using Taq DNA polymerase (Invitrogen) and two reporter sequence-specific primers. The PCR products were fluorescently labeled by primer extension with 6-arboxyfluorescein (6-FAM) 5'-labeled reporter sequence-specific primer (2 min at 95 C, 20 s at 68 C and 10 min at 72 C) and these products were digested with 5U of HpaI (New England Biolabs) for 2h at 37 C. The fragments were purified using Qiaquick PCR columns (Qiagen), analyzed on an ABI 3130xL genetic analyzer (Applied Biosystems) with peak positions identified by using a set of X-rhodamine (ROX)-labeled MapMarker1000 molecular weight standards (BioVentures). The raw capillary electrophoresis data was processed using Attagraph software (Attagene).
# Sequence of Hepatocyte nuclear factor 6 (Homo sapiens) (Q9UBC0 whole entry, looked up): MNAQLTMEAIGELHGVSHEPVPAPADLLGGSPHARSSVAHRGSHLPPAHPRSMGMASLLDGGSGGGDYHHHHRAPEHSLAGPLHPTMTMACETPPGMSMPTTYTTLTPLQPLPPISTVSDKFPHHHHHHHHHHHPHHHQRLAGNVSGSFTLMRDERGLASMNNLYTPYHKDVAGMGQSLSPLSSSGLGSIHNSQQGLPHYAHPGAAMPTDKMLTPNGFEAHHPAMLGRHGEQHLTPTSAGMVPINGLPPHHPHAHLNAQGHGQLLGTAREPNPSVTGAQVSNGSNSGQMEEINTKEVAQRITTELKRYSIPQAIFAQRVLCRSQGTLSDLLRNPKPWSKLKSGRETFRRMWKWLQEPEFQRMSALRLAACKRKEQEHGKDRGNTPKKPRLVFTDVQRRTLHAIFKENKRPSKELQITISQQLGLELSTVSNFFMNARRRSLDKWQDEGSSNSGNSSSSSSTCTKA
row,SMILES,outcome
1,C[C@]12C=CC(=O)C=C1CC[C@@H]1[C@@H]2[C@@H](O)C[C@@]2(C)[C@H]1CC[C@]2(O)C(=O)CO,inactive
2,CC(=O)OCC(C)OC(C)=O (stereo not given),inactive
3,O=C(Nc1cccc(C(F)(F)F)c1)c1cc(Br)cc(Br)c1O,inactive
4,CCCCC/C=C\CCC=O,inactive
5,N#CCc1ccc(Cl)cc1Cl,inactive
6,CCCCCCCC(C)=O,inactive
7,Cc1cc(O)c(Cl)c(C)c1Cl,inactive
8,CN1C(=O)N(C)C(O)C1O (stereo not given),inactive
9,Cc1ccc(C(C)c2ccc(C)c(C)c2)cc1C,inactive
10,O=C(/C=C/C=C/c1ccc2c(c1)OCO2)N1CCCCC1,inactive
11,c1ccc(-c2ccccn2)nc1,inactive
12,CCCCOCCOC(=O)COc1nc(Cl)c(Cl)cc1Cl,inactive
13,CC(C)(C)c1n[nH]c(=O)n(N)c1=O,inactive
14,CCC(Cc1ccccc1)(C(=O)c1ccc(N2CCOCC2)cc1)N(C)C (stereo not given),inactive
15,CC=CC(=O)N(CC)c1ccccc1C,inactive
16,O=C(O)c1cc2ccccc2nc1C(=O)O,inactive
17,C[Si](C)(CCCN)O[Si](C)(C)CCCN,inactive
18,O=c1c2ccccc2oc2ccccc12,inactive
19,O=S(=O)(Oc1ccc(Cl)cc1Cl)c1ccccc1,inactive
20,O=CC1CC1,inactive

row,SMILES,outcome
1,OCCNCc1ccccc1,inactive
2,CCc1nccnc1C,inactive
3,C[Si](C)O[Si](C)(C)O[Si](C)(C)O[Si](C)C,inactive
4,CCOC(=O)Cc1cccc2ccccc12,inactive
5,O=C1CCCN1CCO,inactive
6,c1ccc2c(c1)ccc1ncccc12,inactive
7,COc1ccc(C(Cl)=C(c2ccc(OC)cc2)c2ccc(OC)cc2)cc1,inactive
8,CCOC(=O)CC(C(C)=O)C(C)=O,inactive
9,O=C1C=CC(=O)O1,inactive
10,C=CC(C)(C)C,inactive
11,CCCCCCC(O)CO (stereo not given),inactive
12,O=C(OCC1CCC2OC2C1)C1CCC2OC2C1 (stereo not given),inactive
13,O=C1CCCCCCCCCCCCCCCO1,inactive
14,[Cl][Nd]([Cl])[Cl],inactive
15,O=Nc1ccc(O)cc1,inactive
16,O=[N+]([O-])C1(Br)COCOC1,inactive
17,CC(C)(C)c1ccc(N)cc1,inactive
18,CCC(CO)CO,inactive
19,CCCC(C)CCC(C)=O (stereo not given),inactive
20,CC(C)C1=CC2=CC[C@@H]3[C@](C)(CCC[C@@]3(C)C(=O)O)[C@H]2CC1,inactive
